A selection: hits, their analogues and other compounds. The true share with any hit is near 2%.
LGR2 inh: Drosophila LGR2 receptor signaling inhibition. HEK293 LGR2, CRE-luciferase, bursicon-stimulated, 4 h. AID 720647. 380,000 compounds, 0.35% hits. inhibition, % at 9.99 µM;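 active = drop in luminescence signal, shown as inhibition above about 50% in the replicate tests, limit read from the data, passing the limit was not always enough; inconclusive = probably only some replicates passing the limit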;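 note: agonist challenge used bursicon conditioned medium at about half maximal strength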
EWS-Fli inh: blocks EWS/Fli oncoprotein-driven transcription | A673 NR0B1-luciferase reporter, viability-normalised | inhibition, % at 12.6 µM | 350,000 compounds, 0.67% hits | AID 651661;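 active = mean inhibition of at least 50% after viability correction, with every replicate also passing that limit; inconclusive = mean reaches 50% but only one of two replicates passes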;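 note: firefly luciferase signal divided by Alamar Blue viability fluorescence both relative to DMSO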
PAX8 inh HTS: lowers PAX8-driven luciferase in RMG-I cells; AID 652154; inhibition, % at 12.6 µM; RMG-I TPO-luciferase reporter, SteadyGlo, 24 h; 360,000 compounds, 1.2% hits;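 active = mean replicate inhibition at least 60% with every replicate also reaching 60%; inconclusive = only one of the two criteria is met; inactive = mean below 60% and not all replicates reaching 60%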;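 note: luciferase light reporting Pax8 driven TPO promoter activity; plate controls were median of neutral control wells for no effect and mitoxantrone controls for full effect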
KKLEB cytotox: reduces viability of KKLEB cystic fibrosis airway cells | KKLEB CF airway cells viability, ATPlite luminescence, overnight; active compounds read low; cells stimulated with P. aeruginosa culture filtrate | 360,000 compounds, 0.36% hits | activity change (cytotoxicity), % at 5 µM;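 active = corrected activity change at or below -50% at 5 µM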
Shn3 3UTR inh: Schnurri-3 reporter inhibition in Clone20 osteoblasts; inhibition, % at 12.5 µM; Clone20 osteoblast Shn3 3'UTR firefly luciferase, 24 h; 360,000 compounds, 0.52% hits;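 active = mean inhibition of at least 75% with every replicate also reaching 75%; inconclusive = mean inhibition at least 75% but some replicate below; inactive = mean inhibition below 75%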;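 note: 0% = median of neutral control wells and 100% = pilot-screen positive control compound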
CF NFkB block: blocks PAF-induced NF-kB reporter in cystic fibrosis cells; KKLEB NF-kB-GFP reporter, GFP fluorescence overnight; inhibition, % at 5 µM; 360,000 compounds, 0.86% hits;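 active = at least 50% inhibition at 5 µM, scaled per plate between neutral and stimulator controls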;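 note: PAF is a Pseudomonas aeruginosa culture filtrate used as stimulus; plate controls were PAF-stimulated DMSO wells for no effect and unstimulated DMSO wells for full effect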
* hit, by the source's call; ? = inconclusive; nt = not tested or not shown; ! = not active in a repeat.

SMILES	LGR2 inh	EWS-Fli inh	PAX8 inh HTS	KKLEB cytotox	Shn3 3UTR inh	CF NFkB block
O=C1c2cccnc2C(=O)N1CO	nt	nt	nt	-3	-11	0
CC(=O)c1ccc(N2CCN(S(=O)(=O)c3ccc4c(c3)CC(C)N4C(C)=O)CC2)cc1 (stereo unspecified)	-18	6	22	0	72	-18
CCCN(CCC)Cc1c(C(=O)N/N=C/C(C)=C\c2ccco2)nnn1-c1nonc1N	9	13	93*	-26	3	34
C[C@@H]1CCCCO[C@H](CN(C)C(=O)Cc2ccccc2)[C@@H](C)CN([C@@H](C)CO)C(=O)c2cc(NS(=O)(=O)c3ccc(Cl)cc3)ccc2O1	13	2	79*	nt	nt	nt
C[C@@H]1CN([C@@H](C)CO)C(=O)c2cc(N(C)C)ccc2O[C@@H](C)CCCCO[C@H]1CN(C)C(=O)Nc1cccc2ccccc12	17	9	10	nt	nt	nt
C[C@@H]1CN([C@H](C)CO)C(=O)c2cc(NS(=O)(=O)c3cccs3)ccc2O[C@@H](C)CCCCO[C@H]1CN(C)Cc1ccc(Cl)c(Cl)c1	18	34	75*	nt	nt	nt
COc1ccc(CNCCC(c2ccc(OC)cc2)c2ccccc2OC)cc1 (stereo unspecified)	2	42	20	2	9	1
C[C@@H]1CCCCO[C@@H](CN(C)C(=O)CCC(F)(F)F)[C@H](C)CN([C@H](C)CO)C(=O)c2cc(NC(=O)c3ccccc3)ccc2O1	-11	3	14	nt	nt	nt
COc1ccc(OC)c(C(c2c(C)[nH][nH]c2=O)c2c(C)[nH][nH]c2=O)c1	11	3	14	-2	-8	-13
C[C@H](CO)N1C[C@H](C)[C@H](CN(C)C(=O)CN2CCOCC2)Oc2ncc(C#CCN(C)C)cc2C1=O	?	5	0	nt	nt	nt
Cc1ccc(C(=O)NC(C#N)=C(Cl)Cl)cc1	106*	77*	43	nt	nt	nt
CCc1ccc(NC(=O)c2nc(S(=O)(=O)Cc3ccccc3)ncc2Cl)cc1	3	nt	53	-97*	96*	91*
O=C(O)CSc1cc(NS(=O)(=O)c2ccc(Cl)cc2)c2ccccc2c1O	1	-14	23	-21	10	81*
O=C(C1CCCC1)N1[C@H](CO)[C@@H]2c3ccccc3N(S(=O)(=O)c3ccc(F)cc3)C[C@@H]21	1	1	-11	nt	nt	nt
CCn1c2ccccc2nc2cc3c(cc21)c(Cl)c(=O)c1ccccc13	14	4	20	-38	-4	81*
C[C@@H]1CCCCO[C@@H](CN(C)S(=O)(=O)c2ccc(Cl)cc2)[C@H](C)CN([C@H](C)CO)C(=O)c2cc(NC(=O)Cc3ccccc3)ccc2O1	9	15	62*	nt	nt	nt
COc1ccc(-c2oc3cc(O)c(OC)c(O)c3c(=O)c2OC)cc1O	-68	36	63*	-24	-18	48
CCCN(C)C[C@H]1OCCCC[C@H](C)Oc2ccc(NS(=O)(=O)c3ccc(C)cc3)cc2C(=O)N([C@@H](C)CO)C[C@@H]1C	-14	nt	23	nt	nt	nt
CCCOc1ccc(-c2nnc(-c3ccncc3)o2)cc1	nt	nt	-149	-53*	-93	0
Cc1noc(C)c1S(=O)(=O)Nc1ccc2c(c1)C(=O)N([C@H](C)CO)C[C@H](C)[C@H](CN(C)C(=O)NC1CCCCC1)O2	18	7	nt	nt	nt	nt
CCCN1C[C@H](C)[C@@H](OC)CN(C)C(=O)c2ccc(NC(=O)c3ccccc3F)cc2OC[C@H]1C	1	4	0	nt	nt	nt
C/C(=N\Nc1ccc2nncn2n1)c1ccco1	25	-7	9	4	13	0
C[C@H]1CN([C@@H](C)CO)C(=O)Cc2cc(NC(=O)Nc3ccc(C(F)(F)F)cc3)ccc2O[C@H]1CN(C)S(=O)(=O)c1ccc(F)cc1	-2	54*	40	nt	nt	nt
N#Cc1ccc(-c2ccc(C3[C@@H]4CN(C(=O)c5ccc6c(c5)OCO6)C[C@H]3N4)cc2)cc1 (stereo partly specified)	2	-8	91*!	nt	nt	nt

Assay outcomes as filed in PubChem BioAssay.
